Data as given in PubChem BioAssay AID1508600 (Functional Genomics Laboratory (NCATS/FGL), 2020).
Out of some 53,000 sequences screened, about 3,700 (7%) were called active.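 How the source made its calls: active means gene knockdowns whose robust z-score for IL-1 alpha signal is at least 2 or at most -2, so actives lie on both sides; inactive means the rest.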 The sample as a whole holds a higher share of actives than the screen did.

Assay: Components of the Cytosolic LPS Sensing Pathway: Gene Identification via Genome-wide siRNA Screen;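 further: robust z of the log signal after scaling to non-targeting control siRNA wells of the plate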
Conditions: RAW264.7 macrophages, IL-1a HTRF, actives lie on both sides, screened at 100 nM (by protocol), cells primed 5 h with Pam3CSK4 first
Procedure, shortened: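 Mouse macrophage line RAW264.7 is transfected with siRNA (100 nM final), grown 48h, primed with TLR ligand Pam3CSK4 5 h and given intracellular LipidA 24 h. IL-1a in supernatant is read by HTRF and viability by luminescence.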

Sequence	z-score
GCAAUGGAACUAUUAUUCATT against Cd28	2.48 (active)
GGAGCAUAUAUAGAAUUAGTT against Mrps22	3.01 (active)
CCCAGGCACUUGUUUACAGTT against Stim2	-0.454 (inactive)
GGAUUUUGUCGGCAAGGCCTT against Ap5s1	-3.12 (active)
GGAGCUGUUUUCUGUGAAGTT against Mrps2	0.0283 (inactive)
GGCGAGUUUUCCUCUUCAGTT against Sync	1.08 (inactive)
GCAGUAUGGGACUAUGCUUTT against Cp	-0.0969 (inactive)
GGCUCUAUCUUAAAAUAACTT against 4930542C12Rik	0.125 (inactive)
GGAGUCUGAAGAUGACAUGTT against Rplp1	-0.775 (inactive)
GGGCUGUUCUACUUAGUUATT against N6amt1	0.573 (inactive)
GGCAAGGAUAUAAAUUCACTT against Mak	2.47 (active)
GCCAAGAAAGAUCAUUGACTT against Far2	-0.703 (inactive)
CGCCUACUGCUUCAGGAUATT against Cgrrf1	1.27 (inactive)
GCAGAAAUUAACAAGUCUCTT against Kif2c	0.816 (inactive)
GGAGACAAUGGACAAGAAGTT against Dnal4	0.272 (inactive)
GGUGCAACAAUCAUUUGAATT against Casp4	-0.431 (inactive)
GGUCGUCUUUUAAGAGUUUTT against Ccdc71l	3.03 (active)
CCGCAUUUCAGACAUAGGCTT against Olfr248	-0.729 (inactive)
GCAACUUUAUAGCAGAAUCTT against Apbb3	-0.874 (inactive)
GGCUGUGAGAACGAUGCAATT against Fam151a	-1.08 (inactive)
GGAAAGAAGGACAUGUUGCTT against Fbxo2	-1.22 (inactive)
GGUCACGAUGUAGCACGCUTT against Mtg1	0.996 (inactive)
GGAAGAAAUAGAGUUUUACTT against Ephx2	3.42 (active)
GUACACUCAGGCUGAGGGUTT against Acyp1	0.0397 (inactive)
GGAGUUUCACCAGAAGGCUTT against Ttc24	1.63 (inactive)
CCAAUGGUCAGGAGUGUAGTT against Prpsap2	-0.766 (inactive)
GUCCCUGAACCUGUGGUAUTT against Emp3	1.26 (inactive)
GGCCCAGUCCGAUAUUCUATT against Phxr4	-0.797 (inactive)
GAAGUCCUGGGACUUUAUGTT against Nudt14	0.208 (inactive)
GGACAGCUUCCGAAACUAUTT against Miox	0.349 (inactive)
